DT40 TDP1 CPT: DT40-hTDP1 cell growth loss with CPT. Potency, µM (highest dose often 46.2 µM), inactives show at the top dose activity change, negative = growth inhibition, actives largely listed as inhibitors. actives 12% (n = 420,000). AID 686979. chicken DT40 Tdp1-/-;hTDP1 cells + 20 nM CPT, ATP luminescence, 48 h; note: nearly all actives have a fitted effect of over 55% in size
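Cell growth measured by CellTiter-Glo luminescence after a minimum 48 h, 37 C compound exposure with 20 nM CPT in Tdp1-knockout DT40 cells stably expressing hTDP1, seeded 400/well; qHTS titration format.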
TDP1 block: inhibitors of human tyrosyl-DNA phosphodiesterase TDP1; Potency, µM (titrated, usually from 130 µM), inactives show at the top dose activity change, negative = inhibition, most hits filed as inhibitors; AID 485290; recombinant TDP1, AlphaScreen DNA substrate cleavage; actives 0.28% (n = 350,000); Q9NUW8; note: nearly all actives have a fitted effect of over 40% in size
Target sequence (Q9NUW8 whole entry, looked up): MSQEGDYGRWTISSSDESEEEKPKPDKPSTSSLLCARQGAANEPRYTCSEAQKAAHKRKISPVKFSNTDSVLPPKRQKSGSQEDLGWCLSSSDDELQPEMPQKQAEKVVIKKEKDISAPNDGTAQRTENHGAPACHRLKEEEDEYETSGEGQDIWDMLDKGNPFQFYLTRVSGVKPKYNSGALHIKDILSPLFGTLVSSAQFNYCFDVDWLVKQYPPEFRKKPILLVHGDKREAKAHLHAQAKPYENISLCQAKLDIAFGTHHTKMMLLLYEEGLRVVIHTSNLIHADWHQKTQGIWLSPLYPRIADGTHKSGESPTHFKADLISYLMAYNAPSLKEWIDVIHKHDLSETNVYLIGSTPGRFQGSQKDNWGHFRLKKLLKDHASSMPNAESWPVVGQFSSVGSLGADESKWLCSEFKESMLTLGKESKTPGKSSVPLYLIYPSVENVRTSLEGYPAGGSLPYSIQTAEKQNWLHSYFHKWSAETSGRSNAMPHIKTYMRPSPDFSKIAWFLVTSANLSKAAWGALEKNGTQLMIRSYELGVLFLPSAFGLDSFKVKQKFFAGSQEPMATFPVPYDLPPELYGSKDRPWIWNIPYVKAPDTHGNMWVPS
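AlphaScreen read-out: signal falls as enzyme removes the 3' tyrosine-FITC from a 5'-biotinylated DNA oligo (15 nM, 5 min, RT). Enzyme was E. coli-made recombinant Tdp1 at 1 nM, exposed to compound for 15 min beforehand; beads 10 ug/ml, 10 min.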
Gal4-VP16 FLuc: inhibits Gal4-VP16 luciferase reporter, ROR gamma counter-screen; Drosophila S2 Gal4-VP16 UAS-luciferase, luminescence, 20 h; Potency, µM (highest dose often 53.6 µM), for inactives: at the highest dose activity, negative = inhibition, actives largely listed as inhibitors; actives 3.5% (n = 310,000); AID 2546;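 note: Gal4-VP16 expression switched on by copper sulfate through the metallothionein promoter; nearly all actives have a fitted effect of over 50% in size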
RORgamma inh: inhibitors of mouse ROR gamma transcriptional activity | AID 2551 | P51450 | Drosophila S2 Gal4-RORgamma UAS-luciferase reporter, 20 h | Potency, µM (series often up to 53.6 µM), for the others: at the highest dose activity change, negative = inhibition, most hits filed as inhibitors | actives 5.4% (n = 310,000); note: nearly all actives have a fitted effect of over 60% in size
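Using a luciferase readout, inhibitors were identified by reduced reporter activity in Drosophila cells coexpressing a copper-inducible Gal4–ROR gamma fusion and UAS-driven Photinus luciferase, incubated 20 hr after 700 uM copper sulfate.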
TDP1 cell noCPT: qHTS for Inhibitors of human tyrosyl-DNA phosphodiesterase 1 (TDP1): qHTS in cells in absence of CPT | AID 686978, 2013 | actives 15% (n = 420,000) | DT40 Tdp1-/- hTDP1 cells, no CPT, ATP luminescence, 48 h | Potency, µM (series often up to 46.2 µM), for inactives: top-dose activity change, negative = growth inhibition, hits mostly inhibitors; note: nearly all actives have a fitted effect of over 55% in size
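Luminescent ATP content (CellTiter-Glo) served as the growth readout. Knockout chicken DT40 cells expressing human TDP1 were exposed to compounds without camptothecin for a minimum 48 hr at 37 °C.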
An asterisk follows results filed as active; ? = inconclusive; . = not tested or not shown; ! = not active in a repeat; [ ] = dose if it differs, or a comment. Shown are actives, neighbours in structure and some others; about 19% of the full set was active somewhere. Calls come from the whole dose curve; as a rule, active = well fitted curve in the direction sought with a large enough effect; inconclusive = small, poorly fitted or top-dose-only effect, or another doubt; inactive = no such curve, though single readings can be large; an effect the other way counts as inactive or inconclusive. % is set by controls: 0 for no effect and ±100 for the full control effect; potency is the fitted concentration of half-maximal effect.

SMILES | DT40 TDP1 CPT | TDP1 block | Gal4-VP16 FLuc | RORgamma inh | TDP1 cell noCPT
CC(=O)c1c(C)nn(CC(O)COc2ccc3c(c2)CCC3)c1C (configuration not stated) | ? | 7% | -6% | ? | 16µM*
CCn1cnc2scc(-c3ccc(OC)cc3)c2c1=O | -24% | 0% | -3% | 34% | 7%
CCNc1nc(NCC)n2c(SCC(=O)Nc3ccc(NC(C)=O)cc3)nnc2n1 | -14% | -15%[0.505 µM] | . | . | 5%
COc1ccc(CNc2ncnc3c2[nH]c2ccccc23)cc1 | 10µM* | 5% | 6.3µM* | ? | 5.8µM*
O=C(CNc1cccc2ccccc12)N/N=C/C=C/c1ccco1 | -26% | 9% | ? | 13µM* | ?
Cc1ccccc1C(=O)N/N=C/c1ccncc1 | 8% | 0% | 0% | -5% | -1%
O=C1c2ccccc2C(=O)N1c1noc2ccccc12 | . | 1% | . | . | .
OC1CCN(c2c3c(nc4cc(-c5ccc(Cl)cc5)nn24)CCC3)CC1 | 23µM* | 5% | -9% | -8% | 21µM*
COc1ccccc1CN1CC(C(=O)N2CCOCC2)CCC1=O (configuration not stated) | -5% | 1% | ? | -1% | 18%
Cc1cc2nc(-c3ccc(SCC(=O)Nc4ccc5c(c4)OCCO5)nc3)[nH]c2cc1C | 23µM* | 0% | ? | -43% | 23µM*
Cc1cccc(Nc2nc(-c3ccc(O)c(O)c3)cs2)n1 | 2.1µM* | 9% | 5.6µM* | 4.5µM* | 1.6µM*
Cc1ccc2[nH]c(=O)c(CN(Cc3cccs3)C(=S)NCc3ccco3)cc2c1 | ? | 3% | -91% | ? | 16µM*
Cc1ccsc1/C=C1\SC(N2CC(C)OC(C)C2)=NC1=O (configuration not stated) | ? | 2% | -11% | 21%[10 µM] | 15µM*
Cc1ccc(-n2nc(C(=O)N(C)c3ccc(C)c(C)c3)c3c4ccccc4n(C)c3c2=O)cc1 | 16µM* | 5% | . | . | 13µM*
COC(=O)CN1C(=O)[C@H]2[C@@H](/C=C/c3ccccc3)N3C(=O)CN(CCO)C(=O)[C@@]3(Cc3ccccc3)[C@H]2C1=O | 1% | . | 7% | -2% | 1%
Cc1ccccc1Nc1nc(Cl)nc(NC(C)(C)C)n1 | -21% | . | . | . | -28%
O=C(Cn1ncc(Cl)c(Cl)c1=O)N1CCOCC1 | ? | 0% | 8% | -11% | 13µM*
O=C(CN1C(=O)NC2(CCc3ccccc3C2)C1=O)NCC(F)(F)F (configuration not stated) | -9% | . | -2% | -15% | 6%
CCOC(=O)c1ccc(NC(=O)c2c(NCc3cccs3)sc3c2CCCCC3)cc1 | 10µM* | 6% | . | . | 8.2µM*
Cc1ccc(NC(=O)C(Cc2ccccc2)n2cccc2)c(C)c1 (configuration not stated) | 15µM* | 1% | . | . | 15µM*
COc1cccc(/C=C/C(=O)NNC(=O)CCN2CCN(Cc3ccccc3)CC2)c1 | -10% | 6% | -5% | -12% | -6%
C=C1CCC2[C@](C)(CO)C(O)CC[C@]2(C)C1C/C=C1/C(=O)OCC1O (some centres not stated) | . | 9%[56.1 µM] | -13% | 13µM* | .
CC1(C(=O)NS(=O)(=O)c2cccs2)CCN1C(=O)C1(c2ccc(Cl)cc2)CCC1 (configuration not stated) | 5% | . | . | . | -2%
CC(C(=O)NCc1cccc(Br)c1)n1ncn2cccc2c1=O (configuration not stated) | -13% | -6% | . | . | 2%
Cc1ccc(-c2nn3nnnc3c3ccccc23)cc1C | -23% | 4% | -6% | -2% | -3%
SMILES | DT40 TDP1 CPT | TDP1 block | Gal4-VP16 FLuc | RORgamma inh | TDP1 cell noCPT
CCOc1cc(N2CCOCC2)c(OCC)cc1NC(=O)c1ccc(C)cc1 | ? | 1% | ? | 25% | 9.2µM*
CCCCc1nc2ccn(CC(=O)N(C)C)c(=O)c2n1Cc1ccc(-c2ccccc2-c2nn[nH]n2)cc1 | . | -1% | -5% | 34% | .
Cc1ccc(CC2C(=O)N(c3ccccc3)C(=O)C2C)cc1 (configuration not stated) | -1% | . | 1% | 13% | -15%
CS(=O)(=O)N(Cc1ccccc1)c1ccc(C(=O)Nc2ccc(C(N)=O)cc2)cc1 | -3% | 4% | 6% | -2% | -5%
C=CCN(CC=C)C(=S)NC(=O)/C=C/c1ccc(OC)cc1 | -7% | 8% | -13% | -21% | -28%
CCCCn1nnnc1SCC(=O)c1ccccc1F | -10% | 8% | 5% | 2% | 9%
COc1cc2c(cc1OC)CN(C(=S)Nc1ccccc1)CC2 | -29% | 1% | -9% | 11µM* | -25%
Cc1ccc(NC(=O)COC(=O)c2ccco2)cc1 | -23% | 2% | 10% | 1% | 12%
CCOC(=O)c1cc(-c2ccc(F)cc2)n(CCC(=O)NCCc2ccc(C)cc2)c1C | ? | 2% | . | . | 21µM*
Cc1nnc(SCC(=O)N2c3ccccc3C(C)(c3ccccc3)CC2(C)C)s1 (configuration not stated) | 16µM* | 8% | -7% | -13% | 12µM*
Cc1cc(Br)cn2c(Cc3ccsc3)c(-c3ccc(Cl)cc3)nc12 | 15µM* | . | . | . | 18µM*
[O-][n+]1c2c(nn1-c1ccccc1)/C(=N/O)CCC2 | -1% | 0% | -12% | 1% | 23%
O=S(=O)(Nc1cccc(-c2ccc(N3CCCCC3)nn2)c1)c1ccc(F)cc1F | ? | 1% | . | . | 26µM*
[C-]#[N+]/C(C#N)=C\c1cc(C(C)(C)C)c(O)c(C(C)(C)C)c1 | . | 12% | 8.9µM* | 0.2µM* | .
Cc1cccc(-n2ccnc2SCC(=O)Nc2cccc(S(=O)(=O)NC3=NCCC3)c2)c1C | ? | 8% | . | . | ?
Cc1nn(-c2ccccc2)c(C)c1Cc1ccc(O)cc1 | ? | . | 8% | 33% | ?
Cn1c2ccccc2c2nnc(SCC(=O)Nc3cccc(C(=O)O)c3)nc21 | -8% | . | 0% | 28% | -5%
COc1ccc(NC(=O)C2CCN(S(=O)(=O)c3ccc(N4CCCC4=O)cc3)CC2)c(OC)c1 | ? | 3% | ? | ? | -2%
CCOC(=O)N1CCN(C(=O)c2cc(COc3ccc(Cl)cc3OC)on2)CC1 | ? | 2% | 17% | 27% | ?
Cc1cccnc1NC(=S)NC(=O)/C=C/c1ccco1 | -17% | . | 7.9µM* | 2.8µM* | -18%
CCOc1cc2c3c(c1)C(C)=CC(C)(C)N3C(=O)C2=O | 3.3µM* | 7% | -8% | 39% | 2.6µM*
Cc1ccc(N2CCn3c2nc2c3c(=O)n(C/C=C/c3ccccc3)c(=O)n2C)cc1C | 8% | 3% | . | . | -17%
CCOC(=O)CC(NS(=O)(=O)c1cc(-c2cc(C)no2)ccc1C)c1ccc(C)cc1 (configuration not stated) | 21µM* | 0% | . | . | 8.2µM*

Bioassay records from PubChem BioAssay.
